In PubChem BioAssay AID431 (Sanford-Burnham Center for Chemical Genomics, 2006):
Out of some 63,000 compounds screened, about 1,100 (1.7%) were called active.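 Rule for the calls: active = compounds whose percent cytotoxicity in the single-dose primary screen, scaled between solvent and toxic-drug controls, exceeds 50; inactive = the rest.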 The list comes from a sample in which actives are over-represented; it also holds similar structures and randomly drawn compounds. Results with a measured potency or affinity are listed apart.

Assay: viability loss of HPDE-C7K cells – cell-based, fluorescence, HTS, primary screen (AID 431);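 note: 0% = DMSO solvent wells and 100% = doxorubicin-treated wells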
Details: HPDE-C7K KRASV12 cells, Alamar Blue viability, 48 h; at 10 µM; active compounds read high

| SMILES | cytotoxicity |
| --- | --- |
| COc1ccc(CCNC(=O)CCS(=O)(=O)c2cccc3nsnc23)cc1OC | -2.7% (inactive) |
| COc1ccc(-c2cc(C(F)F)n3ncc(C(=O)NCCCN4CCCC4=O)c3n2)cc1 | -8.7% (inactive) |
| COc1ccc(CNc2ccc(-c3ccc(OC)cc3)nn2)cc1 | 59.4% (active) |
| CCCOC(=O)C1=C(C)NC2=C(C(=O)C(C(=O)OC)C(C)C2)C1c1ccc(N(CC)CC)cc1 (stereo not given) | -15.1% (inactive) |
| O=C(CN1CCN(c2ccc(Cl)cc2)CC1)Nc1ccc(F)c(F)c1 | -4.6% (inactive) |
| c1ccc(Nc2ncnc3c2oc2ccccc23)cc1 | -10% (inactive) |
| CCN(CC)CCNC(=O)C1CCC(=O)N(c2ccc(OC)cc2)C1c1ccc(F)cc1 (stereo not given) | 5.4% (inactive) |
| Cn1c(=O)n(CC(=O)OCc2ccccc2)c(=O)c2c1nc1n2CCCN1C1CCCCC1 | 0.1% (inactive) |
| O=C(NC1CCCC1)C(c1cccs1)N(C(=O)c1ccno1)c1ccccc1 (stereo not given) | 2.6% (inactive) |
| CC(=O)Oc1c(S(=O)(=O)c2ccc(C)cc2)c(C)nn1C(C)(C)C | 3.3% (inactive) |
| CS(=O)(=O)N1CCC(NC(=O)Cc2ccccc2)CC1 | -2.1% (inactive) |
| Cc1cccc2cc(C#N)c(SCCN3CCCCC3)nc12 | 57.1% (active) |
| O=C(NCC(=O)N(Cc1ccccc1)C(C(=O)NC1CCCC1)c1ccco1)c1ccco1 (stereo not given) | -6.1% (inactive) |
| CCC(Sc1nc2cc3c(cc2c(=O)n1Cc1ccco1)OCO3)C(=O)Nc1ccccc1OC (stereo not given) | -11.9% (inactive) |
| COC(=O)/C(=C1/Oc2cc(C)oc(=O)c2S1)C(F)(F)F | 70.4% (active) |
| CCOC(=O)C1CCN(c2nc3ccccc3nc2C(C#N)C(=O)OC(C)C)CC1 (stereo not given) | 62.8% (active) |
| Cc1ccccc1-n1c(C)nnc1SCC(=O)N1CC(=O)Nc2ccccc21 | -8.9% (inactive) |
| O=S(=O)(c1cccc(-c2csc(-c3cccnc3)n2)c1)N1CCCCC1 | -13.4% (inactive) |
| CCc1cc2c(N3CCCCC3)ncnc2s1 | -10.5% (inactive) |
| CCc1cc(C(=O)Cc2cnn(-c3ccccc3)c2)c(O)cc1O | 6.7% (inactive) |
| O=C(CCn1c(=O)c2sccc2n(CC(=O)OCc2ccccc2)c1=O)NCc1ccco1 | -12.9% (inactive) |
| Cc1cc(C)nc(SCC(=O)c2ccc(O)cc2O)n1 | -9.3% (inactive) |
| CC(=O)N1CC2(C)CN(C(C)=O)CC(C)(C1)C2O (stereo not given) | 1.7% (inactive) |
| CC(C)(C)C1CCc2onc(C(=O)NCc3ccc(F)cc3)c2C1 (stereo not given) | -7% (inactive) |
| CCOC(=O)Cn1nnnc1C(CC)N(Cc1cccs1)Cc1cc2cc(C)ccc2[nH]c1=O (stereo not given) | -3.3% (inactive) |

| SMILES | cytotoxicity |
| --- | --- |
| CCOC(=O)N1CCN(C(=O)c2ccc3c(c2)NC(=O)C(N2CCOCC2)S3)CC1 (stereo not given) | -7.4% (inactive) |
| C=CCn1c(N)c(-c2nc3ccccc3n2C)sc1=S | 50.1% (active) |
| CCOC(=O)c1c(C)[nH]c(C(=O)CN2C(=O)NC(C)(c3ccc(C)cc3)C2=O)c1C (stereo not given) | 29.2% (inactive) |
| Cc1sc(NC(=O)c2ccco2)c(C(c2cccnc2)N2CCN(c3ccc(F)cc3)CC2)c1C (stereo not given) | 1.9% (inactive) |
| Cc1cccc(OCCn2c(=O)n(C)c3ccccc32)c1 | 2.1% (inactive) |
| COc1cc(S(=O)(=O)N2CCN3CCCC3C2)ccc1-n1cnnn1 (stereo not given) | 6.5% (inactive) |
| Cn1nccc1C(=O)OCC(=O)Nc1nc(-c2ccccc2)cs1 | -24.7% (inactive) |
| O=C(O)COc1ccc2nsnc2c1Cl | -27.6% (inactive) |
| C=CCn1cnc2c(c1=O)c1nc3ccccc3nc1n2-c1ccccc1 | -1.9% (inactive) |
| CCC1(C)Cc2c(sc3nc4n(c(=O)c23)CCS4)CO1 (stereo not given) | 20.1% (inactive) |
| O=C(CCCn1c(=S)[nH]c2ccccc2c1=O)NCc1ccco1 | -11% (inactive) |
| Cc1oc2c(O)c(O)ccc2c(=O)c1-c1cnn(-c2ccccc2)c1 | 0.8% (inactive) |
| O=C(CSc1nnc(Cc2ccccc2)o1)N1CCc2ccccc21 | -9.6% (inactive) |
| O=C(c1noc2c1CCCC2)N1CCN(C(c2ccccc2)c2ccccc2)CC1 | 2.5% (inactive) |
| COc1cccc(Nc2nc(-c3sc(N)nc3C)cs2)c1 | 60.7% (active) |
| O=C(c1ccco1)N1C2C=CC(C2)C1(C(F)(F)F)C(F)(F)F (stereo not given) | 0.4% (inactive) |
| COC(=O)c1ccc(N=c2sc(C(=O)OC)cc(=O)n2C)cc1 | -16.7% (inactive) |
| COc1ccccc1N1CCN(C(=O)c2ccc(NC(C)=O)cc2)CC1 | -1.4% (inactive) |
| Cc1ccc(C(=O)CC(C(=O)O)n2cccn2)cc1 (stereo not given) | -4.8% (inactive) |
| CCc1nnc(NC(=O)c2ccc(NS(=O)(=O)c3ccccc3)cc2)s1 | -18.3% (inactive) |
| O=C(c1ccccc1)c1nnc(-c2ccncc2)o1 | -7.9% (inactive) |
| Cc1onc(-c2ccccc2)c1C(=O)N1CCCN(C(=O)c2c(-c3ccccc3)noc2C)CC1 | -5.2% (inactive) |
| CCCCNC(=O)C1CCCN1C(=O)Nc1cccc(OC)c1 (stereo not given) | -7.7% (inactive) |
| CC(=O)c1ccc(Oc2cc(C)nc(-n3nc(C)cc3C)n2)cc1 | 56.4% (active) |
| CCOC(=O)c1cccc(NC(=O)CSc2nc3ccccc3c(=O)n2CC)c1 | -11.5% (inactive) |

| SMILES | cytotoxicity |
| --- | --- |
| Nc1nonc1C(=O)NCCN=Cc1cc(Cc2ccccc2)cc(Br)c1O | 82.8% (active) |
| CCOC(=O)c1c(C)n(C)c2ccc(O)c(CN3CCN(C)CC3)c12 | 4.9% (inactive) |
| COCc1nnc(NC(=O)c2ccc(S(=O)(=O)N(C)c3ccccc3)cc2)o1 | 36.3% (inactive) |
| CCOC(=O)COc1ccc2nsnc2c1Cl | 2.6% (inactive) |
| Cn1c(COc2ccccc2)nnc1SCCN1CCOCC1 | -8.5% (inactive) |
| Cc1ccc(S(=O)(=O)NC(=O)NC(C)(C)C)cc1 | 12.4% (inactive) |
| Clc1ccc(-c2ccc(-c3nn4c(-c5ccco5)nnc4s3)o2)cc1 | -10% (inactive) |
| Cc1ccccc1OCC(O)Cn1c(N2CCN(c3ccccc3)CC2)nc2c1c(=O)[nH]c(=O)n2C (stereo not given) | 78.8% (active) |
| O=C(CN1CCN(c2ccccn2)CC1)N1c2ccccc2CCc2ccccc21 | -4.4% (inactive) |
| CCS(=O)(=O)N1CCCC(C(=O)NCc2ccccc2Cl)C1 (stereo not given) | 14.1% (inactive) |
| COc1ccc(CSc2nnc(N)s2)cc1F | 49.9% (inactive) |
| COc1ccc(CNC(=O)c2cc(-n3cnnc3)ccc2Cl)cc1 | -0.7% (inactive) |
| Cc1cc(C)n(CC(O)COCc2ccco2)n1 (stereo not given) | -7.5% (inactive) |
| Cn1nc(CC(=O)Nc2cccc3ncccc23)c2ccccc2c1=O | -4.3% (inactive) |
| CCCn1c(=O)c2ccccc2n2c(SCCOc3ccc(OC)cc3)nnc12 | -17.4% (inactive) |
| CCCCNC(=O)c1c(N)n(/N=C/c2ccccn2)c2nc3ccccc3nc12 | 38.1% (inactive) |
| Cc1ccc(NC(=O)c2ccc(OC(=O)c3ccco3)cc2)cc1 | -14.7% (inactive) |
| Cc1cccc(-c2c3c(=O)n(C)c(=O)n(C)c3cn2C(C)C)c1 | -5.2% (inactive) |
| CCOC(=O)c1sc2nc(CSc3nc4ccccc4n3CC)[nH]c(=O)c2c1C | -11.3% (inactive) |
| Cc1ccc2c(c1)cc(CN(CCc1ccccc1)C(=O)N1CCOCC1)c1nnnn12 | -24.7% (inactive) |
| COCCSc1ccccc1C(=O)Nc1cc(C)on1 | 85.8% (active) |
| COC(=O)c1ccc(Cl)c(NS(=O)(=O)c2ccc3c(c2)OCCO3)c1 | 63.6% (active) |
| Cc1nc(SCC(=O)N2CCN(c3ccccc3)CC2)c2oc3ccccc3c2n1 | 54.9% (active) |
| CCCCS(=O)(=O)/C=C\C=C/S(=O)(=O)CCCC | 112% (active) |
| Cc1cccc(N2CCN(c3cccc(C)c3)C2c2cccnc2)c1 | 53.7% (active) |

| SMILES | cytotoxicity |
| --- | --- |
| Cc1cccc2cc(C#N)c(SCC(=O)N3CCC(C)CC3)nc12 | 2.7% (inactive) |
| O=C(c1ccc(F)cc1)C1CCN(CCn2c(=O)[nH]c3ccccc3c2=O)CC1 | 5.6% (inactive) |
| C=CCOc1nc2c(c(=O)n(C)c(=O)n2C)n1Cc1ccc(Cl)cc1 | 64.6% (active) |
| Cc1ccc(SCc2cc(=O)[nH]c(N3CCN(Cc4ccc5c(c4)OCO5)CC3)n2)cc1 | 0.2% (inactive) |
| CC(C)(C)c1cc(C(=S)N2CCN(CCO)CC2)cc(C(C)(C)C)c1O | -13.9% (inactive) |
| OC[C@H]1O[C@@H](n2cnc3c(Nc4ccccc4)ncnc32)[C@H](O)[C@@H]1O | 62.3% (active) |
| CCN1CCN(Cc2cc(=O)oc3cc(C)cc(C)c23)CC1 | 7.2% (inactive) |
| COc1ccc(-c2noc(CN(C)S(=O)(=O)c3ccc(Cl)cc3)n2)cc1OC | 27.5% (inactive) |
| N#C/C(=C(/O)COC(=O)c1ccc2c(c1)OCCO2)c1nc2ccccc2[nH]1 | 17.6% (inactive) |
| Cc1cc(NC(=O)c2cc3n(n2)C(C(F)(F)F)CC(c2ccc(Cl)c(Cl)c2)N3)no1 (stereo not given) | 14.7% (inactive) |
| COc1ccc(NC(=O)CSc2nnc(-c3ccncc3)n2CC2CCCO2)c(OC)c1 (stereo not given) | -18.3% (inactive) |
| COc1ccc(OC)c(C(O)c2coc3ccc(O)c(CN4CCOCC4)c23)c1 (stereo not given) | 5.9% (inactive) |
| O=C(CCC1CCCC1)c1c(O)c2ccccc2oc1=O | 18% (inactive) |
| Cc1cc(NCCN2CCOCC2)n2c(nc3ccccc32)c1C#N | 11.6% (inactive) |
| Cc1cc(C2N=C(N)Nc3nc4ccccc4n32)c(C)n1-c1ccccc1Cl (stereo not given) | 5.7% (inactive) |
| O=C(CSCc1ccccc1)Nc1nccs1 | -4.5% (inactive) |
| CC1C(=O)C(C)C(c2cccs2)NC1c1cccs1 (stereo not given) | -4.9% (inactive) |
| c1ccc(-c2oc3ncnc(NCCN4CCOCC4)c3c2-c2ccccc2)cc1 | 42% (inactive) |
| COc1ccccc1NC(=O)N(Cc1ccco1)Cc1cc2ccc(C)c(C)c2[nH]c1=O | 63.7% (active) |
| c1ccc(C2=Nn3c(nnc3-c3cc(-c4ccccc4)n[nH]3)SC2)cc1 | -6.7% (inactive) |
| CN(CCCn1c(=S)[nH]c2ncccc2c1=O)Cc1ccccc1 | -13.7% (inactive) |
| CCOc1ccccc1Nc1ccc(C(=O)O)cc1NC(C)=O | 0.6% (inactive) |
| O=C(NCc1ccco1)c1cccnc1-c1nc2ccccc2s1 | 0% (inactive) |
| COc1ccc(N2CCN(C(=O)CN=C3NS(=O)(=O)C(c4ccc(C)cc4)=C3C)CC2)cc1 | -1.4% (inactive) |
| O=C(Nc1cccc(NC(=O)N2CCN(c3ccccc3)CC2)c1)N1CCN(c2ccccc2)CC1 | 61.3% (active) |
